Measured values taken from PubChem BioAssay AID588855 (National Center for Advancing Translational Sciences (NCATS), 2011).
About 5,000 (1.2%) of roughly 410,000 compounds were called active. Roughly 13% stayed inconclusive and do not appear here. The call rests on the fitted dose curve; in most records, active means well fitted inhibition curve with a large enough effect; inconclusive means small, poorly fitted or top-dose-only effect; inactive means no such curve, though single readings can be large or run the other way. The sample as a whole holds a higher share of actives than the screen did.

Assay: qHTS for Inhibitors of TGF-b; further: nearly all actives have a fitted effect of over 65% in size
Conditions: HepG2 CAGA-GFP TGF-b/SMAD3 reporter, GFP fluorescence, 18 h, TGF-beta stimulated, 500 pg/mL final; series mostly up to 46.1 µM
Method in brief: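 Cell-based qHTS in HEPG2 carrying a CAGA-GFP Smad reporter; compounds added before 500 pg/mL final TGF-beta, 18 h incubation at 37 degrees C, GFP fluorescence quantified per cell by imaging cytometry.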
Potency means the concentration at half of the fitted maximal effect.

Potency, active:
N/C(=N\S(=O)(=O)c1cc(C(F)(F)F)cc(C(F)(F)F)c1)c1cccs1 12.6 µM
Clc1ccc2c(c1)C1=C(C(c3ccncc3)O2)C(c2ccc(Br)cc2)n2ncnc2N1 (stereo unspecified) 3.98 µM
Cc1ccnc(NC(=O)C2CCN(S(=O)(=O)c3c(C)c(C)cc(C)c3C)CC2)c1 11.2 µM
CCc1nc2c(OCc3ccc(Cl)cc3Cl)cccn2c1N(C)C(=O)C(C)C 12.6 µM
Cc1cccnc1C(NC(=O)C1CCN(Cc2ccc(Cl)c(Cl)c2)CC1)c1ccc(Cl)cc1 (stereo unspecified) 11.2 µM
Cc1cccc(NC(=O)c2nc(S(=O)(=O)Cc3ccccc3)ncc2Cl)c1 3.98 µM
Cc1nc(-c2ccccc2)sc1C(=O)/C=C/c1ccccc1 10 µM
COc1ccc(C(=O)NCC(=O)N/N=C/c2ccc([N+](=O)[O-])s2)cc1OC 11.2 µM
O=C(Nc1ccc(Br)cn1)c1ccc([N+](=O)[O-])o1 10 µM
NC(c1csc(NC(=O)Nc2cccc(C(F)(F)F)c2)n1)C1CCCCC1 (stereo unspecified) 6.31 µM
COc1ccc(OC)c(C2C3=C(N=c4s/c(=C\c5cccc(O)c5)c(=O)n42)c2ccccc2CC3)c1 (stereo unspecified) 15.8 µM
OCC1OC(n2cnc3c(N4CCCC4)ncnc32)C(O)C1O (stereo unspecified) 2.82 µM
O=Cc1cn(CCOc2ccc(F)cc2)c2ccccc12 3.98 µM
OCCNc1nc(Nc2ccc(Cl)c(Cl)c2)nc2ccccc12 11.2 µM
CN(C)C(=O)c1cccc(-c2cnc3sc(NCc4ccc5c(c4)OCO5)nn23)c1 10 µM
Cc1ccc(-c2nc(CSCC(=O)NC3CCN(Cc4ccccc4)CC3)c(C)o2)cc1 11.2 µM

Potency, inactive:
CC(=O)Nc1c(C)nn(-c2ccccc2)c1N1CCC(C(=O)Nc2cc(Cl)ccc2C)CC1
CC(C)(C)c1ccc(C(=O)NCC(c2ccc(Cl)cc2)N2CCOCC2)cc1 (stereo unspecified)
CCN(CC)c1ccc(/C=C/c2c(C)cnc3ccc(C)cc23)cc1
Cc1cc(C)cc(NC(=O)CSc2nc(=O)n(CCN3CCOCC3)c3c2CCC3)c1
CCOC(=O)c1c(NC(=O)c2ccc(S(=O)(=O)N3CCCC(C)C3)cc2)sc2c1CCN(C(C)C)C2 (stereo unspecified)
Cc1ccc(N2CCN(S(=O)(=O)c3ccc(F)cc3)CC2)c(C)c1
C[C@@H](CN1CCC[C@H]1CN1C(N)=NC[C@@H]1Cc1ccccc1)N1C[C@@H](Cc2ccccc2)N(CCCC2CCCC2)C1=N
OCC(O)C(O)C(O)C(O)C=Nc1ccc(/C=C/c2ccnc3ccccc23)cc1 (stereo unspecified)
CCOc1ccc(C2C(C(=O)Nc3ccc(Cl)cc3)=C(C)Nc3nc(C(F)(F)F)nn32)cc1 (stereo unspecified)
Cc1ccc(N2CC(NC(=O)Cc3cccs3)CC2=O)cc1 (stereo unspecified)
COc1ccccc1-c1ccnc2[nH]n(-c3ccccc3)c(=O)c12
COc1ccccc1CNC(=O)c1ccc(-n2c(C)cc3c2CCCC3)cc1
Cc1nnc(NCc2ccccc2)c2c1nnn2Cc1ccc(F)cc1
COc1cc(NC(=O)c2nc3ccccc3nc2C)cc(OC)c1OC
CCc1cccc(NC(=O)CSc2nccn2C)c1
Brc1nc2ncnc(NCc3ccco3)c2[nH]1
O=C(Nc1ccccn1)C1CCN(S(=O)(=O)c2ccccc2)CC1
Cc1ccc(-c2nc(S(=O)(=O)c3ccc(C)cc3)c(N3CCCCCC3)o2)cc1
O=C(Nc1ccccc1F)C(c1ccccc1)N1Cc2ccccc2C1=O (stereo unspecified)
Cc1ccc(Cn2c(CNC(=O)Cc3cccc(C)c3)nc3cccnc32)cc1
CCC1(C)CC(=O)c2c(ccc3oc(C(=O)Nc4ccc(C(C)=O)cc4)c(C)c23)O1 (stereo unspecified)
Cc1cccc(-c2nnc(SC(C)C(=O)Nc3ccccc3)n2C)c1 (stereo unspecified)
CCCCN(C)CCCNC(=O)CN1N=C(c2ccc(OC)cc2)CCC1=O
CC(OC(=O)/C=C/c1ccccc1)C(=O)NC1CCCCC1C (stereo unspecified)
COc1ccc(C2(O)C(=O)Nc3ccccc32)cc1 (stereo unspecified)
COc1ccc(Nc2ncc(C(=O)Nc3cc(C)ccc3OC)c3ccccc23)cc1
O=C(COc1ccc(Br)cc1F)NC1CCN(Cc2ccccc2)CC1
COc1ccc(NC(=O)CCNS(=O)(=O)c2ccc3c(c2)CCCC(=O)N3)cc1Cl
Cc1ccc(-n2nc(C)c3c(C)cc(=O)n(CC(=O)Nc4ccc(C(C)C)cc4)c32)cc1
Cc1ccc(NC(=O)c2ccc3[nH]c(C)cc(=O)c3c2)c(C)c1
CCN(c1ccc(Cl)cc1)S(=O)(=O)c1nnc(NC(=O)c2ccco2)s1
CCCc1nn2c(=O)cc(COC(=O)c3ccc(NC(=O)COc4ccc(F)cc4)cc3)nc2s1
CCOc1ccc(Cl)cc1-c1cc(C(=O)NCc2cccs2)[nH]n1
Cc1nc(N2CCOCC2)c2c(C(=O)NCc3cccc(Cl)c3)c(C)oc2n1
CN(Cc1ccccc1)C(=O)CSc1nc2ccccc2[nH]1
Cc1ccc(-n2nc(CO)c(C(=O)NCCc3ccccc3)n2)cc1
CC(=O)Nc1cc(C(=O)NCc2ccc(F)cc2Cl)ccc1Sc1ccc(Cl)cc1
N#Cc1ccccc1Cn1cnc2nc3c(cc2c1=O)CCCC3
Cc1nnc(SCc2cc(=O)c3cc(F)ccc3[nH]2)n1C
CCc1ccc(-n2nc(C)c3c(C)cc(=O)n(CC(=O)Nc4ccc(F)cc4C)c32)cc1
CCc1ccc(NC(=O)CSc2nc3c([nH]c4ccccc43)c(=O)n2-c2cccc(OC)c2)cc1
COc1ccc(-c2nnc(SCC(=O)Nc3ccc(C(C)C)cc3)nc2-c2ccc(OC)c(OC)c2)cc1OC
COc1cccc(NC(=O)C(Sc2nnnn2C)c2ccccc2)c1 (stereo unspecified)
Cc1cccc(C(=O)NC(=S)N(C)C2CCCCC2)c1
CC(C)OCCCn1c(SCC(=O)c2ccccc2)nc2c(sc3ccccc32)c1=O
COc1ccccc1N1CCN(C2C(=O)c3ccccc3N2C(C)=O)CC1 (stereo unspecified)
CC(C)(C)c1ccc(C(CC(=O)O)NS(=O)(=O)Cc2ccccc2)cc1 (stereo unspecified)
COc1ccc(NC(=S)NC2CCS(=O)(=O)C2)cc1 (stereo unspecified)
CC1=Nc2cc(C(=O)NCc3ccc(C)cc3)ccc2Sc2ccc(Cl)cc21
CC(C)[C@@H](NC(=O)OC(C)(C)C)C(=O)NCC1CCC(C(=O)N[C@@H](Cc2ccccc2)C(=O)O)CC1 (stereo partly specified)
CC(NC(=O)c1cc(Sc2ccc(F)cc2F)nc2ccccc12)c1ccccc1 (stereo unspecified)
O=C(Nc1ccc(Cl)cn1)c1ccccc1-c1ccccc1
CCCN(CCC)CCNC(=O)Cn1cnc2sc(C)c(S(=O)(=O)N3CCC(C)CC3)c2c1=O
CCc1ccc(-n2nnc(-c3nc(-c4ccccc4)no3)c2C)cc1
Cc1cc(C)nc(SC(C)C(=O)N/N=C/c2cccs2)n1 (stereo unspecified)
Cc1ccc(S(=O)(=O)n2nc(C)c(S(=O)(=O)N3CCCCCC3)c2C)cc1
Cc1c(Cl)cccc1NC(=O)C1CCCN(c2ncnc3onc(C)c23)C1 (stereo unspecified)
Cc1[nH]c2ccccc2c1C(=O)C(=O)N(C)c1ccccc1
Cc1ccc2nc(-c3ccc(O)cc3)c(Nc3ccc4c(c3)OCO4)n2c1
O=C(c1ccccc1)N1CCN(c2cc(-c3ccccc3)nc3cc(-c4cccc(Cl)c4)nn23)CC1
COc1ccc(-c2cn3nc(N4CCC(C(=O)Nc5cccc(C)c5C)CC4)sc3n2)cc1
Cn1c(=O)c2c(SCC(=O)NCC3CCCO3)nc(-c3ccccc3F)nc2n(C)c1=O (stereo unspecified)
CCCC12CN3CC(CCC)(CN(C1)C3c1c[nH]c3ccc(OC)cc13)C2=O (stereo unspecified)
O=C(CSc1ncc(S(=O)(=O)c2ccc(Br)cc2)c(=O)[nH]1)Nc1ccc2c(c1)OCCO2
O=C(OCC(=O)N1CCN(C(=O)c2ccco2)CC1)c1cccc(O)c1
COc1ccc(C(C(=O)NC2CCCCC2)N(C(=O)CCl)c2ccccc2Cl)cc1 (stereo unspecified)
Cc1ccc(CCNC(=O)Cn2c(-c3cccs3)cc3cc(F)ccc32)cc1
COC(=O)c1ccc(NC(=O)c2cccc3c2C(=O)N(C2CCCCC2)C3)cc1
COC(c1ccccc1)(c1ccccc1)C(Oc1nc(C)cc(C)n1)C(=O)O (stereo unspecified)
CC1CC(C)CN(C/C=C/c2ccccc2[N+](=O)[O-])C1 (stereo unspecified)
COc1ccc(OC)c(NC(=O)/C=C/c2ccc(C)o2)c1
COc1ccc(CCNC(=O)CN(c2ccccc2)S(C)(=O)=O)cc1OC
COc1ccc(C(=O)NCCNc2ccc([N+](=O)[O-])cn2)cc1
CNC(=O)COc1ccc(S(=O)(=O)Nc2ccccc2)cc1
COc1ccc(CN2CCC(=O)c3ccccc3S2(=O)=O)cc1
Cc1ccccc1Cn1nc(C)c(NC(=O)c2cc(-c3ccc(F)cc3)on2)c1C
Cc1nnc(SC(C(=O)c2ccccc2)c2ccccc2)[nH]c1=O (stereo unspecified)
CC(=O)c1ccc(NC(=O)CSc2nnc(NC(=O)Nc3ccccc3)s2)cc1
COc1cc(C(=O)N2CCC(c3ccncc3)CC2)cc(OC)c1OC
Cc1ccc(N2CC(C(=O)Nc3ccc(N(C)C)cc3)CC2=O)cc1Cl (stereo unspecified)
